SRC3 inh = inhibits human SRC3 coactivator; inhibition, % at 3.6 µM; HEK293 GAL4-SRC3 luciferase reporter, luminescence; Q9Y6Q9; 0.17% of 360,000 active; AID 588352;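 active means inhibition above a per-campaign cutoff, the mean of all compounds plus 3 SD, cut at about 60% in these data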;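 further: higher means less SRC3-driven luciferase light from the GAL4 reporter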
SRC2 inh = inhibits human steroid receptor coactivator 2; inhibition, % at 9 µM; HEK293 GAL4-SRC2 luciferase reporter, luminescence; 0.17% of 370,000 active; Q15596;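 active means inhibition above the mean inhibition of all tested compounds plus 3 SD, set per campaign, cut at about 52% in these data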
SRC1 inh = inhibits human SRC1 coactivator. Q15788. HEK293 GAL4-SRC1 luciferase reporter, luminescence. inhibition, % at 3.6 µM. 0.12% of 360,000 active. AID 588354;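 active means inhibition above the campaign mean plus 3 SD, with each screening campaign given its own cutoff, cut at about 60% in these data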
NR2F2 inh = NR2F2 (human) inhibition, primary screen | P24468 | HEK293T NGFI-A luciferase reporter, luminescence | inhibition, % at 8.6 µM | 0.7% of 370,000 active;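 active means inhibition above a per-plate cutoff, mean inhibition of test wells between control levels plus 3 SD, cut at about 38% in these data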;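 further: cells cotransfected with COUP-TFII expression vector driving the NGFI-A reporter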
LRH-1 inv ag = suppresses constitutive activity of human LRH-1. O00482. HEK293T StAR-luciferase reporter, LRH-1 transfected, 24 h. inhibition, % at 3.6 µM. 0.13% of 360,000 active;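 active means inhibition above the mean inhibition of all tested compounds plus 3 SD, cut at about 73% in these data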
Gal4-VP16 ctr = inhibits VP16 reporter, flagging COUP-TFII antagonist hits; inhibition, % at 8.5 µM; shares compounds with NR2F2 inh; HEK293 Gal4-VP16 luciferase reporter, luminescence; 25% of 2,500 active; AID 687007; in the data active means inhibition above about 13%
NR2F2 inh conf = confirmation of human COUP-TFII (NR2F2) inhibitors; shares compounds with NR2F2 inh; HEK293 NGFI-A luciferase reporter, luminescence; inhibition, % at 8.5 µM; 45% of 2,500 active;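 active means mean inhibition over three repeats above a set limit taken from the earlier primary screen, cut at about 38% in these data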
Numbers stand for hits. A selection: hits, their analogues and other compounds. The true share with any hit is near 0.81%.

`O=C(NCCc1ccccc1)c1ccc2c(c1)OCCO2` gave SRC3 inh inactive, SRC2 inh 75.8, SRC1 inh inactive, NR2F2 inh 71.3, LRH-1 inv ag inactive, Gal4-VP16 ctr 36.5 and NR2F2 inh conf 53.4.
CCOC(=O)c1ccc(NC(=O)c2ccc(C)c(S(=O)(=O)N3CCOCC3)c2)cc1 was read as SRC3 inh inactive, SRC2 inh inactive, SRC1 inh inactive, NR2F2 inh 81, LRH-1 inv ag 80, Gal4-VP16 ctr inactive and NR2F2 inh conf 82.
For Clc1ccc(N=NN2CCOCC2)cc1 the results were SRC3 inh inactive, SRC2 inh inactive, SRC1 inh inactive, NR2F2 inh inactive and LRH-1 inv ag inactive.
`COc1ccc(C(=O)Nc2nc3ccccc3[nH]2)cc1OC` gave SRC3 inh inactive, SRC2 inh inactive, SRC1 inh inactive, NR2F2 inh inactive and LRH-1 inv ag inactive.
`CCN1C(=C(C#N)C#N)C=Cc2cc(C)ccc21` gave SRC3 inh inactive, SRC2 inh inactive, SRC1 inh inactive, NR2F2 inh inactive and LRH-1 inv ag inactive.
For CC1(OC(=O)C2CCCC2)C(=O)C=C2C=C(c3ccsc3)N(c3ccccc3)C=C2C1=O (centres undefined) the results were SRC3 inh inactive, SRC2 inh inactive, SRC1 inh inactive, NR2F2 inh inactive and LRH-1 inv ag inactive.
COc1cccc(OC)c1NC(=O)Cc1nn(C)c(=O)c2ccccc12 was read as SRC3 inh inactive, SRC2 inh inactive, SRC1 inh inactive, NR2F2 inh inactive and LRH-1 inv ag inactive.
For COc1ccc(-c2nc(NC(C)=O)sc2-c2ccc(OC)cc2)cc1 the results were SRC3 inh inactive, SRC2 inh inactive, SRC1 inh inactive, NR2F2 inh inactive and LRH-1 inv ag inactive.
For Cc1ccc(C(C)C)c(OCc2ccc(C(=O)N/N=C/c3ccc(C(=O)O)cc3)cc2)c1 the results were SRC3 inh inactive, SRC2 inh inactive, SRC1 inh inactive, NR2F2 inh 39.5, LRH-1 inv ag inactive, Gal4-VP16 ctr 24.3 and NR2F2 inh conf inactive.
`O=C(CC1NCCc2ccccc21)Nc1ccc(Cl)cc1` (centres undefined) gave SRC3 inh inactive, SRC2 inh inactive, SRC1 inh inactive, NR2F2 inh inactive and LRH-1 inv ag inactive.
Screening O=C(CSCc1ccc(F)cc1)NCc1cccs1 returned SRC3 inh inactive, SRC2 inh inactive, SRC1 inh inactive, NR2F2 inh inactive and LRH-1 inv ag inactive.
Screening Cc1cc(C)n(-c2ccc(C(=O)Nc3ccc(C)c(S(=O)(=O)N4CCOCC4)c3)cc2)n1 returned SRC3 inh inactive, SRC2 inh inactive, SRC1 inh inactive, NR2F2 inh 51, LRH-1 inv ag inactive, Gal4-VP16 ctr inactive and NR2F2 inh conf inactive.
For Nc1ncnc2c1ncn2C1O[C@H](CO)[C@@H](O)[C@@H]1O (some centres undefined) the results were SRC3 inh inactive, SRC2 inh inactive, SRC1 inh inactive, NR2F2 inh inactive and LRH-1 inv ag inactive.
O=C(COC(=O)Cn1nnc2ccccc21)NC1CCCC1 was read as SRC3 inh inactive, SRC2 inh inactive, SRC1 inh inactive, NR2F2 inh inactive and LRH-1 inv ag inactive.
Cn1nc(C(C)(C)C)cc1C(=O)N1CCCCC1c1cc(C(=O)Nc2ccc(F)c(Cl)c2)no1 (centres undefined) was read as SRC3 inh inactive, SRC2 inh inactive, SRC1 inh inactive, NR2F2 inh 41.0, LRH-1 inv ag inactive, Gal4-VP16 ctr inactive and NR2F2 inh conf inactive.
`COc1ccc(OC)c(Nc2c3ccccc3nc3ccccc23)c1` gave SRC3 inh inactive, SRC2 inh inactive, SRC1 inh inactive, NR2F2 inh inactive and LRH-1 inv ag inactive.
For O=C(CSc1ncccn1)N1CCN(Cc2ccccc2)CC1 the results were SRC3 inh inactive, SRC2 inh inactive, SRC1 inh inactive, NR2F2 inh inactive and LRH-1 inv ag inactive.
For Cc1nc2ccccc2n1Cc1ccc(Cl)cc1 the results were SRC3 inh inactive, SRC2 inh inactive, SRC1 inh inactive, NR2F2 inh 60.6, LRH-1 inv ag inactive, Gal4-VP16 ctr inactive and NR2F2 inh conf 38.8.
Cc1[nH]nc(C(F)(F)F)c1N=NN1CCOCC1 was read as SRC3 inh inactive, SRC2 inh inactive, SRC1 inh inactive, NR2F2 inh 48.6, LRH-1 inv ag inactive, Gal4-VP16 ctr inactive and NR2F2 inh conf 46.4.
Screening CC(C)CC(N)c1csc(Nc2ncccn2)n1 (centres undefined) returned SRC3 inh inactive, SRC2 inh inactive, SRC1 inh inactive, NR2F2 inh 43, LRH-1 inv ag inactive, Gal4-VP16 ctr inactive and NR2F2 inh conf inactive.
`CN(C)c1ccc(C=C2SC(=S)N(Cc3ccco3)C2=O)cc1` gave SRC3 inh inactive, SRC2 inh inactive, SRC1 inh inactive, NR2F2 inh 40, LRH-1 inv ag inactive, Gal4-VP16 ctr inactive and NR2F2 inh conf inactive.
`COc1ccc(NC(=O)CN(C)C(=O)CN2C(=O)NC3(CCCC3)C2=O)cc1` gave SRC3 inh inactive, SRC2 inh inactive, SRC1 inh inactive, NR2F2 inh inactive and LRH-1 inv ag inactive.
Cc1ccc(NC(=O)c2cc(C)n(-c3ccccc3)c2C)cc1 was read as SRC3 inh 65.8, SRC2 inh 55.5, SRC1 inh 64.9, NR2F2 inh 69.7, LRH-1 inv ag inactive, Gal4-VP16 ctr 60.0 and NR2F2 inh conf 84.3.
`CC(C)N1CCc2c(sc(NC(=O)c3nc4ccccc4s3)c2C(N)=O)C1` gave SRC3 inh inactive, SRC2 inh inactive, SRC1 inh inactive, NR2F2 inh 38, LRH-1 inv ag inactive, Gal4-VP16 ctr inactive and NR2F2 inh conf inactive.
N#Cc1c(NC(=O)CSc2ncn[nH]2)sc2c1CCCC2 was read as SRC3 inh inactive, SRC2 inh 75.2, SRC1 inh inactive, NR2F2 inh 76.8, LRH-1 inv ag inactive, Gal4-VP16 ctr 78.5 and NR2F2 inh conf 74.3.
`Cc1ccc[n+](CC(=O)Nc2cc(C(F)(F)F)ccc2Cl)c1` gave SRC3 inh inactive, SRC2 inh inactive, SRC1 inh inactive, NR2F2 inh inactive and LRH-1 inv ag inactive.
For O=C(Nc1ccc(CN2CCS(=O)(=O)CC2)cc1)c1ccc(C(F)(F)F)cc1 the results were SRC3 inh inactive, SRC2 inh inactive, SRC1 inh inactive, NR2F2 inh 50.5, LRH-1 inv ag inactive, Gal4-VP16 ctr inactive and NR2F2 inh conf inactive.
`CCOC(=O)N1CCN(C(=O)CSc2ccccc2)CC1` gave SRC3 inh inactive, SRC2 inh inactive, SRC1 inh inactive, NR2F2 inh inactive and LRH-1 inv ag inactive.
